Measured values taken from PubChem BioAssay (NCATS).
Some of the results follow. Activity calls are given as the source filed them. Calls follow the shape of the dose curve; as a rule, active = well fitted inhibition curve with a large enough effect; inconclusive = small, poorly fitted or top-dose-only effect, or another doubt; inactive = no such curve, though single readings can be large or run the other way.

Biological target: DNA polymerase iota (Homo sapiens) (UniProt Q9UNA4)
Assay: qHTS for Inhibitors of Polymerase Iota: Confirmatory Assay for Cherry-picked Compounds (AID 720496)
Settings: Pol iota primer extension, TAMRA/BHQ fluorescence
Excerpt: DNA polymerases, such as polymerase iota (Pol iota), are involved in DNA repair. Pol iota specifically plays an important role in translesion synthesis, where the normal high-fidelity DNA polymerases cannot proceed and DNA synthesis stalls. […] Thus, while Pol eta and most likely Pol iota's normal functions are to protect humans against the deleterious consequences of DNA damage, under certain conditions they can have deleterious effects on human health. As a consequence, small molecule inhibitors of Pol iota (identified from a high throughput replication assay) have potential therapeutic applications. A 1536-well format, fluorescence based, high-throughput screen (AID 588590) is developed in collaboration with the National Institute of Child Health & Human Development (NICHD) to screen for inhibitors of the Pol eta enzyme. This screen is used to validate the activity of the selected compounds from the primary assay against the human Pol eta. Inhibition is the desired outcome for this assay. NIH Chemical Genomics Center [NCGC] NIH Molecular Libraries Probe Centers Network [MLPCN] MLPCN Grant: MH090825 Assay Submitter (PI): Roger Woodgate, NICHD
Three microliters of reagents (buffer in column 3 and 4 as negative control while 10 nM Pol iota in columns 1, 2, and 5-48) were dispensed into a 1536-well black solid-bottom plate. Compounds (23 nL) were transferred via Kalypsys pin tool equipped with 1536-pin array. The plates were then incubated for 15 min at room temperature, and 1 uL of substrate was added to start the reaction for a final concentration of 50 nM. The substrate was made by the annealing of unlabeled oligodeoxynucleotide primer (59-[…]-39) and TAMRA-labeled reporter strand (59-[…]-6-TAMRA-39) to oligodeoxynucleotide template labeled with BHQ-2 (59-BHQ-2-[…]-39) described in detail at the Yamanaka et.al. (PLOS, 2012) reference paper. The assay plates were initially read after 0 min and again after 10 min of kinetic reaction using the PerkinElmer Viewlux reader equipped with 525 nm excitation and 598 nm emission filters.
Potency is read from the fitted curve at half-maximal effect.

Sequence of DNA polymerase iota (Homo sapiens) (Q9UNA4 whole entry, looked up): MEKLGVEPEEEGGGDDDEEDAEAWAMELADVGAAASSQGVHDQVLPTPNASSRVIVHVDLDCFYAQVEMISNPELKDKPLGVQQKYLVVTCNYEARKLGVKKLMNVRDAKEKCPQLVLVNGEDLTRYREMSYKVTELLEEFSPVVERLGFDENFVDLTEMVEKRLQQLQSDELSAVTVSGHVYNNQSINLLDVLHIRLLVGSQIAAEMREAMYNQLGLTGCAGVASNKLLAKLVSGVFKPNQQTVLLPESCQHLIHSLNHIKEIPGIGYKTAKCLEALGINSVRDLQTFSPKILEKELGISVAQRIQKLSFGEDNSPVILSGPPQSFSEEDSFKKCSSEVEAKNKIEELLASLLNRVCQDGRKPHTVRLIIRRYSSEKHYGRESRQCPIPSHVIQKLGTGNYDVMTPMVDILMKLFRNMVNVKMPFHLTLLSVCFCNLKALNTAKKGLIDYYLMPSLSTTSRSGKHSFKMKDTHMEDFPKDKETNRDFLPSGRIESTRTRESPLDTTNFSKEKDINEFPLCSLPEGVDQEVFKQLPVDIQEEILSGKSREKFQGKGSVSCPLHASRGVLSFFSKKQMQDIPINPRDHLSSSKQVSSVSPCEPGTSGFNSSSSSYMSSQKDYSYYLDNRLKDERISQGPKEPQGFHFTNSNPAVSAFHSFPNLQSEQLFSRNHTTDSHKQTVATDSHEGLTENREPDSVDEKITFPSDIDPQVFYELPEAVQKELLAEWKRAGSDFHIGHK

Potency, active:
Cc1cc(/C=N/Nc2ccc([N+](=O)[O-])cn2)c(C)n1-c1cccc(C(=O)O)c1 67 µM
COCCNC(=O)Nc1ccc2nc(-c3ccco3)c(-c3ccco3)nc2c1 7.52 µM
O=C(COC(=O)c1ccc(F)cc1F)Nc1ncccn1 21.2 µM
O=C(O)C(c1ccccc1)N1C(=O)/C(=C\c2ccc(-c3cccc(Cl)c3)o2)SC1=S (stereo not drawn) 67 µM
CCN(c1ccc(Cl)cc1)S(=O)(=O)c1nnc(NC(=O)c2ccco2)s1 75.2 µM
Cn1c2ccccc2c(=O)c2c(=O)n(Cc3ccco3)c(COc3ccccc3)nc21 75.2 µM
Cc1ccc(-c2nn(-c3ccccc3)cc2/C=C2\SC(=S)N(CCCCCC(=O)O)C2=O)o1 29.9 µM
CCc1ccc2nc3sc(C(=O)Nc4nnc(CC)s4)c(N)c3cc2c1 47.4 µM
COc1ccc2[nH]c3c(C)c4cc[n+](C)cc4c(C)c3c2c1 2.99 µM
O=C1COc2c1ccc(O)c2O 33.6 µM
CN(C)CCNC(=O)c1ccc(Cl)c2cc3ccccc3nc12 67 µM
CC(/C=N/NC(=O)c1cc(-c2ccc3ccccc3c2)n[nH]1)=C\c1ccco1 75.2 µM
O=C(N/N=C/c1ccco1)c1ccc(C(=O)N/N=C/c2ccco2)o1 42.3 µM
Cc1cc(/C=C2\SC(=O)N(C)C2=O)c(C)n1-c1cccc(C(=O)O)c1 47.4 µM
O=C(COC(=O)CCC(=O)c1cccs1)NCc1ccco1 23.8 µM
CSc1nnc(SCc2nc3sc(C(=O)O)c(C)c3c(=O)[nH]2)s1 18.9 µM
CC(=O)N(C1=C(Cl)C(=O)c2ccccc2C1=O)c1ccc(C(=O)O)cc1 67 µM
O=C(c1cc2c(s1)CCC2)N1CCN(c2ccccc2)CC1 37.7 µM
CCOC(=O)C1=C(c2ccc(OC)cc2)C(=O)c2ccccc2C1=O 75.2 µM
Cc1ccc(C(=O)O)cc1-c1ccc(/C=C2\SC(=O)N(CC(=O)Nc3ccc4c(c3)OCO4)C2=O)o1 7.52 µM
CN1CCN(CCCNC(=O)c2ccc(/C=C3\Oc4ccccc4N(Cc4ccc(Cl)cc4)C3=O)cc2)CC1 42.3 µM
O=C(CSc1nc2ccccc2c(=O)[nH]1)Nc1nc(-c2ccc(Br)cc2)cs1 21.2 µM
CCOc1cccc2c1N[C@@H](c1ccc(C(=O)O)cc1)[C@H]1CC=C[C@@H]21 33.6 µM
ON=C1/C(=N\O)CC2(C/C1=N/O)OCCO2 59.7 µM
COc1ccc(Cc2nnc(NC(=O)Cc3cccs3)s2)cc1 16.8 µM
Cc1c(CC(=O)N2CCN(C(=O)C3COc4ccccc4O3)CC2)c(=O)oc2c(O)c(O)ccc12 (stereo not drawn) 15 µM
C=CC1=C(C(=O)O)N2C(=O)[C@@H](NC(=O)/C(=N/OCC(=O)O)c3csc(N)n3)[C@H]2SC1 2.67 µM
COc1ccc(Cl)cc1NC(=O)CCS(=O)(=O)c1ccc(Br)cc1 18.9 µM
